The list is not random: actives were taken first. Their share in the collection is about 2.4%.
Cruzain noTriton = qHTS Assay for Promiscuous and Specific Inhibitors of Cruzain (without detergent) | Cruzipain (Trypanosoma cruzi), P25779 | purified cruzain, Z-FR-AMC fluorescence, no detergent | Potency, µM, for the others: max response, negative = inhibition, hits mostly inhibitors | 200,000 tested, 2.3% active;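 note: plate controls were enzyme without inhibitor for no effect and buffer without enzyme for full effect; nearly all actives have a fitted effect of over 40% in size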
Target sequence (P25779 123-467 limits assumed): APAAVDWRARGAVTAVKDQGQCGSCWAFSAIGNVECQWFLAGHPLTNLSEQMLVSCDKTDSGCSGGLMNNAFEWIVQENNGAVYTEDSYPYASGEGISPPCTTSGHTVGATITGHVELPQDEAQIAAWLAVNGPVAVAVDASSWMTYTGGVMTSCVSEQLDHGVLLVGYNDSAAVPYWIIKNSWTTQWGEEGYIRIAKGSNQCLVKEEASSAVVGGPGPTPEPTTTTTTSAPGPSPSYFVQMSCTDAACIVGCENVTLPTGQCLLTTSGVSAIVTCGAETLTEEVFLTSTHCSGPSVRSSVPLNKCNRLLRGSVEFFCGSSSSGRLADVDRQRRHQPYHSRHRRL
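Purified cruzain at 1.5 nM, pre-incubated 15 min with compound at room temperature in 100 mM sodium acetate pH 5.5, 5 mM DTT, 0.00005% Triton X-100. Reaction started with 2 uM Z-FR-AMC; AMC fluorescence increase over 60 s gives rate.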
Cruzain inh Det = qHTS Assay for Promiscuous and Specific Inhibitors of Cruzain (with detergent). 200,000 tested, 0.43% active. Potency, µM, for the others: max response, negative = inhibition, most hits filed as inhibitors. purified cruzain, Z-FR-AMC fluorescence, 0.01% Triton;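 note: plate controls were neutral wells for no effect and buffer without enzyme for full effect; nearly all actives have a fitted effect of over 40% in size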
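Read-out: AMC fluorescence (360 nm excitation, 450 nm emission), four reads over 2 min, first-to-third difference used. Conditions: cruzain 1.5 nM, Z-FR-AMC 2 uM, pH 5.5 acetate, 5 mM DTT, 0.01% Triton X-100.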
* = called active by the depositor; ? = inconclusive. Calls come from the whole dose curve; as a rule, active = well fitted curve in the direction sought with a large enough effect; inconclusive = small, poorly fitted or top-dose-only effect, or another doubt; inactive = no such curve, though single readings can be large; an effect the other way counts as inactive or inconclusive. Potency is the fitted concentration of half-maximal effect.

SMILES	Cruzain noTriton	Cruzain inh Det
COc1ccccc1CC(=O)Nc1ccc(-c2noc(COc3ccc(Cl)c(C)c3)n2)cc1	25µM*	4%
Cc1ccc2c(CC(=O)Nc3ccc(N4CCN(C)CC4)cc3C)coc2c1	25µM*	1%
Cc1cc(C)cc(NC(=O)Cn2nnc(-c3nc(-c4ccncc4)no3)c2N)c1	14%	-2%
N=C(N)c1ccccc1	-11%	4%
Cc1cc(NC(=O)CSc2nc3ccccc3c(=O)n2-c2ccccc2)no1	-11%	11%
Cc1cc(C)cc(NC(=O)CCS(=O)(=O)c2cccc3nsnc23)c1	3%	-4%
O=S(=O)(c1ccc2nc(Nc3ccc(F)cc3)ccc2c1)N1CCCC1	-4%	1%
Cc1cc(=O)n2[nH]c(N)c(N=Nc3ccccc3)c2n1	-5%	-6%
Cn1cc(/C=C2/SC(=O)N(CC(=O)Nc3ccc4c(c3)OCO4)C2=O)c2ccccc21	25µM*	-1%
COc1ccc(NC(=O)CSc2ncccc2C(=O)OC(C)C)cc1OC	9%	-2%
CCC1CCc2nc3sc(C(=O)Nc4cccc(F)c4)c(N)c3cc2C1 (configuration not stated)	5µM*	-5%
CC(C)=C(C#N)c1nc2ccccc2s1	-5%	-7%
N#C/C(=C\Nc1ccc2c(c1)OCCO2)c1nc(-c2ccccc2)cs1	?	-3%
COc1ccc2c(c1)Cc1sc(NC(=O)c3cccc(Br)c3)nc1-2	?	-2%
Cc1ccc(Cl)cc1NC(=O)Cn1cc2c(n1)CCCCC2	-4%	-2%
COc1ccc(-n2ccnc2SCC(=O)Nc2nnc(C)s2)cc1	5%	-2%
COc1cc(NC(=O)CSc2nc3ccccc3n2-c2ccccc2)c(C)cc1[N+](=O)[O-]	7.9µM*	1%
COc1cc(NC(=O)CSc2nc3ccccc3cc2Cc2ccccc2)cc(OC)c1	32µM*	0%
Cc1cccc(Cc2cnc(NC(=O)CN3C(=O)/C(=C/c4ccccc4)SC3=S)s2)c1	?	-5%
Cc1cccc(Nc2nnc(SCC(=O)NC(=O)Nc3ccc4c(c3)OCCO4)s2)c1	16µM*	-2%
COc1ccc(-c2cc3nc(C)c(CCC(=O)Nc4cccc(C(F)(F)F)c4)c(C)n3n2)c(OC)c1	?	3%
CC[C@@H](Nc1ncnc2nc[nH]c12)C(=O)O	11%	1%
Nc1ccc(-c2nc3ccc(C(=O)O)cc3s2)cc1	?	25µM*
COc1ccccc1N1CCN(S(=O)(=O)c2ccc(-c3cc(C(F)(F)F)on3)s2)CC1	-25%	-6%
Cc1nn(C)c(Cl)c1S(=O)(=O)N[C@@H](c1ccccc1)[C@]1(C)C[C@H]1[C@@H](C)C(=O)Nc1ccc2ccccc2c1	16%	-4%
SMILES	Cruzain noTriton	Cruzain inh Det
CN1CCN(c2nc3c(c(=O)n(C)c(=O)n3C)n2C)CC1	-4%	0%
CCCCOC(=O)c1ccc(NC(=O)c2ccc3c(c2)CCN3S(=O)(=O)c2ccccc2)cc1	13µM*	0%
C/C(CC(=O)Nc1ccc(C)c(Cl)c1)=N\NC(=O)Cc1ccccc1	11%	-3%
O=C(Nc1c(C(=O)c2ccc(Cl)cc2)oc2ccccc12)c1cc(=O)c2ccccc2o1	-2%	7%
COCCNc1ncnc2ccc(-c3c(C)noc3C)cc12	11%	7%
O=[N+]([O-])c1ccc(N/N=C/c2cn(Cc3ccc(F)cc3)c3ccccc23)nc1	7.9µM*	-9%
Cc1ccc(NC(=O)c2ncn(-c3ccccc3)n2)cc1Cl	-2%	-3%
O=C1COc2cc(S(=O)(=O)CCC(=O)N3CCN(c4cccc(Cl)c4)CC3)c(Cl)cc2N1	-30%	-2%
CCOc1ccccc1NC(=O)NCCn1c(=O)oc2ccc(C)cc21	7%	-1%
Cc1nn(C(C)C(=O)NCc2ccc(OC(C)C)cc2)c(=O)c2c1sc1ccccc12 (configuration not stated)	28%	?
C[C@@H]1C(c2ccccc2)=NN(c2ccccc2)[C@H]1C(=O)N1CCOC1=O	-2%	-2%
Nc1nc2nccc(-c3ccc(Cl)cc3)n2n1	-75%	25µM*
C=CCSc1nc2sc(-c3ccccc3)cc2c(=O)n1N	32µM*	-5%
COc1ccc(C2CC(=O)c3cc(-c4nc(-c5cccc([N+](=O)[O-])c5)cs4)c(=O)n(-c4ccc(F)cc4)c3C2)cc1 (configuration not stated)	1µM*	-3%
CC(C)Oc1ccc(C(=O)N2CCC(c3nc4ccccc4o3)CC2)cc1	13%	-4%
O=c1c2sccc2n(Cc2cc(=O)n3ccccc3n2)c(=O)n1-c1cccc(C(F)(F)F)c1	-3%	-4%
O=C(Nc1ccccc1)Nc1nnc(SCc2ccc(Cl)cc2)s1	?	-1%
COc1cc(Nc2nc(SCC(=O)c3ccc(Cl)c(Cl)c3)nc3ccccc23)cc(OC)c1	6.3µM*	1%

Compound activity from PubChem.
